The structures appear in SMILES notation. Records with an inconclusive call do not appear. A number with no mark means an inactive call. Calls of active or inactive are those of the source. Unless noted, calls follow the shape of the dose curve; as a rule, active = well fitted curve in the direction sought with a large enough effect in the repeat runs; inconclusive = weak or mixed curves; inactive = no such curve, though single readings can be large; an effect the other way counts as inactive or inconclusive.

Experiment [1] in a line: qHTS assay to identify aromatase inhibitors - cell viability counter screen (AID 743084).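 Also: cells stimulated with testosterone during compound exposure; nearly all actives have a fitted effect of over 55% in size.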 Background: qHTS replaces the single test concentration by a dilution series.
Experiment [2] has as its target Aryl hydrocarbon receptor (Homo sapiens) (UniProt P35869). The experiment can be described thus: qHTS assay to identify small molecule that activate the aryl hydrocarbon receptor (AhR) signaling pathway (AID 743085).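 Also: HG2L7.5c1 human HepG2 liver cells with stably integrated DRE-driven firefly reporter; series mostly up to about 70 µM; nearly all actives have a fitted effect of over 15% in size.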 The method in brief: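 HepG2 cells (HG2L7.5c1) stably carrying a firefly luciferase reporter driven by 20 dioxin responsive elements were exposed to compound for 24 h at 37C after a 5 h settling period; luminescence rise (ONE-Glo) indicated activation.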

Experiment [3] in a line: qHTS assay to identify small molecule that activate the aryl hydrocarbon receptor (AhR) signaling pathway - cell viability counter screen (AID 743086). Also: nearly all actives have a fitted effect of over 45% in size. Also: potency is read from the fitted curve at half-maximal effect.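 As to viability change, negative = cytotoxic: HepG2 liver cells carrying the AhR DRE luciferase reporter; series mostly up to about 70 µM.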 The method in brief:
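HepG2-AhR-luc (HG2L7.5c1) cells, 4000/well, were preincubated 5 h at 37C, exposed to compound in qHTS format for 24 hr at 37C, then given CellTiter-Fluor for 30 min; viability was read as fluorescence in the reporter wells.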

The target of experiment [4] is Peroxisome proliferator-activated receptor gamma (Homo sapiens) (UniProt P37231). Nature of the experiment: qHTS assay to identify small molecule agonists of the peroxisome proliferator-activated receptor gamma (PPARg) signaling pathway (AID 743094; active = well fitted activation curve with a large enough effect in the signal ratio in the repeat runs, not every such curve was filed as active; the % refers to the signal ratio). Summed up:
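Agonist activity was taken from a beta-lactamase reporter (FRET substrate, 1 h at room temperature) in HEK293H cells carrying a PPARg UAS-bla construct. Compounds in DMSO were incubated 17 h at 37C after a 5 h cell pre-incubation.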

Experiment [5] has the same target. The experiment can be described thus: qHTS assay to identify small molecule antagonists of the peroxisome proliferator-activated receptor gamma (PPARg) signaling pathway (AID 743191; calls by dose curve; also: series mostly up to about 63 µM; nearly all actives have a fitted effect of over 30% in size). Summed up: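 GeneBLAzer PPARg UAS-bla HEK293H cells carrying a UAS-driven beta-lactamase reporter were plated at 3000 cells/well, preincubated 5 h at 37C, then given compound for 17 h at 37C; LiveBLAzer B/G FRET substrate was read after 1 h at room temperature.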

Experiment [6] in a line: qHTS assay for small molecule agonists of the antioxidant response element (ARE) signaling pathway (AID 743202; active = well fitted activation curve with a large enough effect in the signal ratio in the repeat runs, not every such curve was filed as active; the % refers to the signal ratio; also: potency is read from the fitted curve at half-maximal effect). Summed up:
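Steps: seed ARE-bla HepG2 cells (2,000/well); incubate 5 h at 37 C; add compounds by pin tool; incubate 16 h at 37 C; add FRET substrate; read fluorescence after 2 h at RT.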

Experiment [7] in a line: qHTS assay for small molecule activators of the heat shock response signaling pathway - cell viability counter screen (AID 743209). Also: nearly all actives have a fitted effect of over 50% in size. Summed up: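 Cytotoxicity counter screen run in the same wells as the heat-shock bla reporter assay: HeLa HSE-bla cells, 5 h compound exposure at 37 C, viability read by CellTiter-Glo luminescence.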
Experiment [8] is described as follows: qHTS assay to identify small molecule antagonists of the peroxisome proliferator-activated receptor gamma (PPARg) signaling pathway - cell viability counter screen (AID 743194). Also: nearly all actives have a fitted effect of over 55% in size. Also: potency is read from the fitted curve at half-maximal effect. Summed up:
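PPARg-UAS-bla HEK293H cells were plated, rested 5 h at 37 C, then treated with compounds plus rosiglitazone (50 nM final) for 17 h at 37 C; viability was then read by CellTiter-Glo luminescence after 30 min at room temperature.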

Experiment [9] in a line: qHTS assay for small molecule agonists of the antioxidant response element (ARE) signaling pathway - cell viability counter screen (AID 743203; calls by dose curve; also: nearly all actives have a fitted effect of over 55% in size). Summed up: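 Viability counter screen: CellTiter-Glo luminescence, read after 30 min at room temperature, in ARE-bla HepG2 wells. Compound exposure lasted 16 h at 37C/5% CO2, following a 5 h pre-incubation of the cells after plating.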

Experiment [10] can be described thus: qHTS assay for small molecule activators of the heat shock response signaling pathway (AID 743210; active = well fitted activation curve with a large enough effect in the signal ratio in the repeat runs, with a control signal flat, not every such curve was filed as active; the % refers to the signal ratio;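 also: HeLa cells with beta-lactamase reporter driven by heat shock elements; series mostly up to about 63 µM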). The method in brief: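 Activation of heat shock element-controlled beta-lactamase expression is measured in HeLa cells by LiveBLAzer FRET fluorescence, with compound exposure lasting 5 h at 37 C and substrate loading 2.5 h at room temperature.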
% is scaled to controls: 0 for no effect and ±100 for the full control effect.

Sequence of Aryl hydrocarbon receptor (Homo sapiens) (P35869 whole entry, looked up): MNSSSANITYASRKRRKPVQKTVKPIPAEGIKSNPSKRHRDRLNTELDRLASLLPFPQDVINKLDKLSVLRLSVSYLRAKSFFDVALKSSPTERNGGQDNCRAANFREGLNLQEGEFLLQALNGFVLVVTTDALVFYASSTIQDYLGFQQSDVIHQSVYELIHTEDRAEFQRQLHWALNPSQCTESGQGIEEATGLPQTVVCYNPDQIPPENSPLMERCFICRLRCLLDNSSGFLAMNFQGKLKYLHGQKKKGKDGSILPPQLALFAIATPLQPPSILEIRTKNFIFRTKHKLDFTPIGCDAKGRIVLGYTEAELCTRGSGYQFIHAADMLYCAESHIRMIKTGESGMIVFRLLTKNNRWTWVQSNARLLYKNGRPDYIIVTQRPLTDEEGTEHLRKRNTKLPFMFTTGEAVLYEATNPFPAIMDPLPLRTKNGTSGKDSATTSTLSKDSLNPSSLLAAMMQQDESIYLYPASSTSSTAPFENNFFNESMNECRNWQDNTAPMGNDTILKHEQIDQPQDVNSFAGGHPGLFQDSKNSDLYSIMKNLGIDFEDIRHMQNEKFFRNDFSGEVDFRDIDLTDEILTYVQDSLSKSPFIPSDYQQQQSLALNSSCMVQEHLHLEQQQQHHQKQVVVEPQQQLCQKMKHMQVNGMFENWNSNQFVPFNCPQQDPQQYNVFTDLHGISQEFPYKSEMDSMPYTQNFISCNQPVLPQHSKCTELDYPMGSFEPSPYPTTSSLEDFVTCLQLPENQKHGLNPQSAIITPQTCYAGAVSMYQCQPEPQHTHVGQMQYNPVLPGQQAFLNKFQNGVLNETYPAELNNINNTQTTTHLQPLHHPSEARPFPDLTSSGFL
Sequence of Peroxisome proliferator-activated receptor gamma (Homo sapiens) (P37231 whole entry, looked up): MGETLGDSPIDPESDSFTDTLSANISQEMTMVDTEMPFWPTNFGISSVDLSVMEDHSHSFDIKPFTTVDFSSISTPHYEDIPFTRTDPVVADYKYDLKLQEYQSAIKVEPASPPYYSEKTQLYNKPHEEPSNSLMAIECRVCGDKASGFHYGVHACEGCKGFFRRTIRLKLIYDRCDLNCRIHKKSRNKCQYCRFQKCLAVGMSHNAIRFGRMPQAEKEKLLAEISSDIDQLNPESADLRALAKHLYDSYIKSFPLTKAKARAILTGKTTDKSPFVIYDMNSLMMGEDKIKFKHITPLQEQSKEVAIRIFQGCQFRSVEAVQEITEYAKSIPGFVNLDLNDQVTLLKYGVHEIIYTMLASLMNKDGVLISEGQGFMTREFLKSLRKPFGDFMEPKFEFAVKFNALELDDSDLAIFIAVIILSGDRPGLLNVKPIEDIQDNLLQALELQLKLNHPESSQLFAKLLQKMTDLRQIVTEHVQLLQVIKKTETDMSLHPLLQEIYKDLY

Consider `C=CCCCCCC`, for which the Potency entry in experiment [1], in [2], in experiment [3], in [4], in [5] and in [6] was “inactive” in each case. Moreover, the Potency result in experiment [7] is “inactive”.
With `COCCO`, the Potency result in [1], in [2], in [3], in experiment [4], in experiment [8] and in experiment [6] was “inactive” in each case. The Potency result in [9] and in experiment [7] was “inactive” throughout. Also, in experiment [10], the call was inactive.
In the case of `NC[C@H]1O[C@H](O[C@H]2[C@H](O)[C@@H](O[C@H]3O[C@H](CO)[C@@H](O)[C@H](N)[C@H]3O)[C@H](N)C[C@@H]2N)[C@H](O)[C@@H](O)[C@@H]1O`, the Potency entry in experiment [1], in experiment [3] and in experiment [4] was “inactive” throughout. The activation in [2] was 0.116% [at 8.47 µM]; in experiment [6] it was 4.43% [at 8.36 µM]. Further, the results for the activity change, negative = cytotoxicity in experiment [8] and in experiment [7] were -17.2% [at 5.95 µM] and 5.37% [at 5.95 µM], respectively. The viability change, negative = cytotoxic in experiment [9] is 7.86% [at 8.36 µM].
Turning to `O=c1c2ccccc2nnn1CCl`, the Potency result in experiment [1], in [2], in experiment [3], in experiment [4], in [5] and in experiment [9] was “inactive” each time. The Potency entry in [7] was “inactive”. In experiment [10], the call was inactive.
Turning to `CCCCC(CC)(CO)CO`, the Potency entry in experiment [1], in experiment [2], in experiment [3], in experiment [4], in experiment [8] and in experiment [6] was “inactive” throughout. Further, the Potency entry in [9] and in [7] was “inactive” in each case. Further, the call in experiment [10] was inactive.
On to `CC(=O)OC/C=C/c1ccccc1`, for which the Potency entry in [1], in [2], in experiment [3], in experiment [4], in experiment [8] and in experiment [6] was “inactive” in each case. In addition, the Potency result in [9] and in [7] was “inactive” each time. For the same molecule, in experiment [10], the molecule was called inactive.
Consider `COC(=O)C(C)=O`, for which the Potency entry in [1], in experiment [2], in experiment [3], in experiment [4], in experiment [5] and in experiment [6] was “inactive” each time. Besides, the Potency entry in [7] was “inactive”. In addition, the outcome in experiment [10] was inactive.
As to `NC(=S)N/N=C/c1cccnc1`, the Potency result in experiment [1], in experiment [2], in experiment [3], in [4], in experiment [6] and in experiment [9] was “inactive” throughout. Further, the Potency result in [7] is “inactive”. Moreover, in experiment [10], the outcome was inactive.
`O=C(O)COC(=O)Cc1ccccc1Nc1c(Cl)cccc1Cl`: the Potency entry in [1], in [2], in experiment [3], in [8], in experiment [6] and in experiment [9] was “inactive” throughout. Further, in experiment [7], the Potency entry is “inactive”. Besides, the result in [10] was inactive.
For `O=C(O)Cc1cc(I)c(Oc2ccc(O)c(I)c2)c(I)c1`, the Potency entry in experiment [1], in experiment [2], in [3] and in experiment [7] was “inactive” throughout. Moreover, the Potency in [8] is 24.5 µM (active); in experiment [6], 15.4 µM (active).
For the molecule `CC(=O)CC(=O)c1ccccc1`, the Potency entry in experiment [1], in experiment [2], in [3], in [5], in [8] and in [6] was “inactive” in each case. Also, the Potency result in experiment [9] and in experiment [7] was “inactive” in each case. Moreover, the outcome in [10] was inactive.
`CC1(C)CCC(C)(C)c2cc(NC(=O)c3ccc(C(=O)O)cc3)ccc21`: the Potency result in experiment [1], in experiment [2], in [3], in experiment [4], in experiment [9] and in experiment [7] was “inactive” throughout.
Consider `CC(=O)[C@@]1(O)CC[C@H]2[C@@H]3C[C@H](C)C4=CC(=O)CC[C@]4(C)[C@H]3CC[C@@]21C`, for which the Potency result in experiment [1], in [2], in [3], in experiment [4], in experiment [8] and in [9] was “inactive” in each case. Besides, the Potency entry in [7] was “inactive”. The result in experiment [10] was inactive.
Take `CN(C)CC/C=C1\c2ccccc2COc2ccccc21`: the Potency result in experiment [1], in experiment [2], in experiment [3], in experiment [8], in experiment [6] and in experiment [9] was “inactive” throughout. Moreover, the Potency result in experiment [7] is “inactive”. Also, the result in [10] was inactive.
Consider `CCCCCOC(=O)COc1cc(N2C(=O)C3=C(CCCC3)C2=O)c(F)cc1Cl`, for which the Potency result in experiment [1], in experiment [2], in [3], in experiment [4], in [8] and in [9] was “inactive” in each case. Further, the Potency result in [7] is “inactive”. The result in [10] was inactive.
Turning to `CC1=CCC(C(C)C)C=C1` (stereo not given), the Potency result in experiment [1], in experiment [2], in experiment [3], in [4], in experiment [9] and in experiment [7] was “inactive” in each case. For the same molecule, the molecule was classed as inactive in experiment [10].
On to `CCCCCCCCCO`, for which the Potency result in experiment [1], in experiment [2], in [3], in [4], in experiment [8] and in [9] was “inactive” each time. In experiment [7], the Potency entry was “inactive”. Further, the molecule was called inactive in [10].
For `CC(C)(C)C(=O)OCOP(=O)(COCCn1cnc2c(N)ncnc21)OCOC(=O)C(C)(C)C`, the Potency entry in [1], in experiment [2], in experiment [3], in experiment [4], in experiment [9] and in experiment [7] was “inactive” each time. Further, the Potency in experiment [6] was 2.11 µM (active). The molecule was classed as inactive in [10].
As to `C[Si](C)O[Si](C)(C)O[Si](C)(C)O[Si](C)C`, the Potency result in [1], in experiment [2], in experiment [3], in [4], in [6] and in [9] was “inactive” each time. The Potency result in experiment [7] was “inactive”.
In the case of `NCCCN(CCO)CCO`, the Potency entry in [1], in experiment [2], in [3], in experiment [4], in experiment [8] and in [9] was “inactive” in each case. For the same molecule, the Potency result in experiment [7] is “inactive”. Besides, in experiment [10], the molecule was classed as inactive.
Consider `CC(C)CCCCCCOC(=O)c1ccc(C(=O)OCCCCCCC(C)C)c(C(=O)OCCCCCCC(C)C)c1`, for which the Potency result in experiment [1], in [2], in experiment [3], in experiment [4], in experiment [9] and in [7] was “inactive” throughout. In [10], the molecule was called inactive.
For `CC(C)NCC(O)c1cc(O)cc(O)c1` (stereo not given), the Potency entry in [1], in experiment [2], in experiment [3], in experiment [4], in experiment [8] and in [7] was “inactive” each time. In addition, the molecule was classed as inactive in experiment [10].
For `CC[C@H](C)[C@@H](C(=O)O)n1sc2ccccc2c1=O`, the Potency result in [1], in [2], in experiment [3], in experiment [4], in [8] and in [9] was “inactive” throughout. The Potency entry in experiment [7] was “inactive”. The molecule was classed as inactive in experiment [10].
`CC/C(=C\C(=N/O)C(N)=O)C(C)[N+](=O)[O-]` (stereo not given): the Potency entry in [1], in experiment [2], in experiment [3], in [5], in experiment [8] and in experiment [9] was “inactive” throughout. Further, the Potency entry in experiment [7] was “inactive”.
As for `NC1CCN(c2nc3c(cc2F)c(=O)c(C(=O)O)cn3-c2ccc(F)cc2F)C1` (stereo not given), the Potency result in experiment [1], in experiment [2], in [3], in experiment [8], in experiment [9] and in experiment [7] was “inactive” throughout. In addition, in [6], the Potency is 26.6 µM (active).
In the case of `O=C(CCN1CCN2CCCC2C1)N1c2ccccc2Sc2ccc(Cl)cc21` (stereo not given), the Potency entry in experiment [1], in experiment [2], in experiment [4], in [8] and in experiment [7] was “inactive” throughout. For the same molecule, in experiment [3], the Potency is 23.7 µM (active). For the same molecule, the molecule was classed as inactive in experiment [10].

These data come from PubChem BioAssay (Tox21).
